Compound activity (PubChem BioAssay)
NPC1 promoter act – qHTS Assay for NPC1 Promoter Activators. Potency, µM (doses to about 9.22 µM), for the others: top-dose activation, actives largely listed as activators. Huh7 NPC1 promoter luciferase reporter, 24 h. actives 2.4% (n = 320,000); further: % of control where 0% means no effect; nearly all actives have a fitted effect of over 60% in size
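Stable NPC1-promoter luciferase Huh7 line; cpd (DMSO) 24 h, 37 °C, 5% CO2; Amplite luciferase reagent 10 min RT; luminescence readout. qHTS format.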
ELG1 genotox – qHTS screen for small molecules that induce genotoxicity in human embryonic kidney (HEK293T) cells expressing luciferase-tagged ELG1. HEK293T ELG1-luciferase reporter, luminescence, 16 h. Potency, µM (series often up to 46 µM), without a hit: at the top dose activity change, positive = activation, most hits filed as activators. actives 1.3% (n = 330,000); further: % of control where 0% means no effect; nearly all actives have a fitted effect of over 60% in size
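Step 1: seed 2,000 HEK293T ELG1-luciferase cells per well. Step 2: add compound or DMSO, incubate 16 hr at 37 °C. Step 3: ONE-Glo, 30 min at room temperature, read luminescence.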
SMN2 splice enh – qHTS Assay for Enhancers of SMN2 Splice Variant Expression; HEK293 SMN2-luciferase splicing reporter, luminescence, 30-36 h; Potency, µM (series often up to 46.1 µM), for the others: at the top dose activity change, positive = activation, usual class: activators; actives 2.8% (n = 210,000); further: % of control where 0% means no effect; nearly all actives have a fitted effect of over 55% in size
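qHTS luciferase splicing reporter: luminescence rises when SMN2 exon 7 is included in transfected HEK293 cells. Compound exposure lasted 30-36 h at 37C, with 4.5 mM final sodium butyrate as control, followed by a ONE-Glo read.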
FLuc counter – qHTS profiling assay for firefly luciferase inhibitor/activator using purifed enzyme and Km concentrations of substrates (counterscreen for miR-21 project). purified FLuc, Km substrates, luminescence inhibition. actives 6.9% (n = 360,000). Potency, µM (top dose mostly 57.5 µM), inactives show at the highest dose activity change, negative = inhibition, usual class: inhibitors. Luciferin 4-monooxygenase (Photinus pyralis), P08659;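 further: plate controls were vehicle for no effect and reference inhibitor for full effect; nearly all actives have a fitted effect of over 55% in size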
Target sequence (P08659 whole entry, looked up): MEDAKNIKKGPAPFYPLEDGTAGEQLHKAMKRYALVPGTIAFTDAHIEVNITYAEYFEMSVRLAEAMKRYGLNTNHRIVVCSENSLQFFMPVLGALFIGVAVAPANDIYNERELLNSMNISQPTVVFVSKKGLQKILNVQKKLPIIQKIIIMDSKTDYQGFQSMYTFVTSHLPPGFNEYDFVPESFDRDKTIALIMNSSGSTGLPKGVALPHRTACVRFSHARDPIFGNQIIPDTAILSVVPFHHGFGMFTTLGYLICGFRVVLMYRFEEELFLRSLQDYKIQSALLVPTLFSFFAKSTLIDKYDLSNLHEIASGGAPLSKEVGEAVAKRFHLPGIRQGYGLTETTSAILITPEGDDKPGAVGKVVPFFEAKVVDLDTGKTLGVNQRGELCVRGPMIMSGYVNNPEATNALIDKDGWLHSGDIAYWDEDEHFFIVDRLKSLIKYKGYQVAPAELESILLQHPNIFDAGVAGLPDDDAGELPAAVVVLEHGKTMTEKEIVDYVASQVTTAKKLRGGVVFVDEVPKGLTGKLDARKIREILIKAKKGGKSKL
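Biochemical qHTS of compounds, final roughly 60 µM downward over six points, against 10 nM purified firefly luciferase using Km concentrations of substrates (10 uM D-luciferin, 10 uM ATP) in Tris acetate pH 7.5 buffer; luminescence output.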
ELG1 DNA repair – qHTS screen for small molecules that inhibit ELG1-dependent DNA repair in human embryonic kidney (HEK293T) cells expressing luciferase-tagged ELG1; HEK293T ELG1-luciferase reporter, luminescence, 16 h; DNA damage induced by 5-fluorouridine; Potency, µM (series often up to 46.1 µM), inactives show at the highest dose activity change, negative = inhibition, actives largely listed as inhibitors; actives 2.3% (n = 330,000); AID 504467, 2011; further: on the % scale 0 is the no-effect control and ±100 the full control effect; nearly all actives have a fitted effect of over 55% in size
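Overnight (16 hr) co-exposure of 2,000 cells/well to 5-fluorouridine and compound at 37 °C preceded detection. Luciferase was quantified via ONE-Glo luminescence; loss of signal denotes inhibition.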
Rab9 promoter act – qHTS Assay for Rab9 Promoter Activators. Huh7 Rab9 promoter-luciferase reporter, luminescence, 24 h. Potency, µM (doses to about 9.22 µM), for the others: top-dose activation, negative = inhibition, usual class: activators. actives 2.8% (n = 320,000). AID 485297, 2010; further: % of control where 0% means no effect; nearly all actives have a fitted effect of over 60% in size
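Stable Rab9-luc Huh7, 1500 cells/well, 2 h settle; cmpd in DMSO, 24 h, 37 °C/5% CO2; luciferase reagent 10 min RT; luminescence.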
Active calls of the source: *; ? = inconclusive; . = no result given; [ ] = dose if it differs, or a comment. In the library only some 9.3% were active in any assay of this set; here they are far more common. The call rests on the fitted dose curve; in most records, active means well fitted curve in the direction sought with a large enough effect; inconclusive means small, poorly fitted or top-dose-only effect, or another doubt; inactive means no such curve, though single readings can be large; an effect the other way counts as inactive or inconclusive. Potency means the concentration at half of the fitted maximal effect.

SMILES	NPC1 promoter act	ELG1 genotox	SMN2 splice enh	FLuc counter	ELG1 DNA repair	Rab9 promoter act
C/C(=N\NC(=O)c1ccc(CN2CCOCC2)cc1)c1cccc([N+](=O)[O-])c1	3%	-3%	-24%	0%	?	-9%
C/C(=N\OC(=O)c1c(-c2c(F)cccc2Cl)noc1C)c1nccs1	-9%	-1%	.	7%	-6%	-3%
CN(C(=O)c1nn(C)c2c1CSc1ccccc1-2)c1ccc(F)cc1	0%	2%	.	-5%	22%	1%
CC(C)Oc1ccc(C2CC(=O)N(c3cccc(/C=C/C(=O)O)c3)C2=O)cc1 (configuration not stated)	0%	0%	.	24µM*	4%	-4%
COc1ccc(C(=O)NCc2cc(C)nc3ccccc23)cc1	-13%	-9%	-53%	-6%	?	-20%
COCCN(C(=O)CCC(=O)Nc1cc(C)on1)C(C(=O)NC(C)(C)C)c1cccc(OC)c1OC (configuration not stated)	1%	-1%	.	0%	-1%	-6%
Oc1ccc2ccccc2c1C=Nc1ccc(N2CCOCC2)cc1	1%	-5%	26%	6µM*	0%	11%
Cc1ccc(OCCn2cnc3ccccc3c2=O)c([N+](=O)[O-])c1	2.8µM*	?	16µM*	?	?	1.8µM*
COc1ccc(-c2c(C)nn3c(N4CCOCC4)cc(C)nc23)cc1OC	-5%	-8%	.	-1%	16µM*	-4%
COc1ccc(CNc2cccc3[nH]c(C(F)(F)F)nc23)cc1	-5%	-12%	.	1%	?	-6%[1.84 µM]
O=C(COc1ccccc1Cl)Nc1ccc(Cl)cn1	2.2µM*	3.2µM*	11µM*	0.95µM*	?	1.4µM*
CCOc1ccccc1NC(C)C(=O)NC(=O)NC1CCCCC1 (configuration not stated)	0%	0%	.	-1%	26%	-3%
CC1=C(C(=O)O)N2C(=O)[C@@H](NC(=O)[C@@H](N)c3ccc(O)cc3)[C@@H]2SC1	.	.	5%[20.6 µM]	.	.	.
Cc1ccc(C(=O)Nc2nn(C)c3cccc(F)c23)cc1	19%	?	.	?	?	21%
Cn1nc(C(C)(C)C)cc1C(=O)NNC(=O)c1ccc(C(F)(F)F)cc1	-3%	-8%	.	-13%	7.3µM*	-4%
CC(C(=O)NC(=O)NC1CCCCC1)N1CCN(C(c2ccccc2)c2ccccc2)CC1 (configuration not stated)	-3%	-4%	-5%	1%	?	-2%
O=C(Nc1ccc2c(c1)OCCO2)c1ccco1	2µM*	3.7µM*	10µM*	8.5µM*	?	2.2µM*
CC(=O)N1CCOc2ccc(S(=O)(=O)NCC3CCC(C(=O)NCCC(C)C)CC3)cc21 (configuration not stated)	-2%	-2%[9.26 µM]	.	2%	?	3%
Fc1ccccc1-c1nc2ccccc2[nH]1	3.5µM*	?	.	9.5µM*	?	1.8µM*
CCn1c2ccccc2c2cc(NC(=O)C(C)OC(=O)c3ccc(NC(=O)CC#N)cc3)ccc21 (configuration not stated)	-5%	1%	.	8%	-1%	-3%
Cc1ccc(-c2[nH]ncc2CN2CCN(C(=O)c3cccs3)CC2)cc1C	-1%	-2%	.	-1%	12µM*	-2%
Cc1cc(Cl)ccc1OCC(=O)NNC(=O)c1cccnc1	1%	-4%	.	19µM*	0%	17%
CN(Cc1ccccc1)C(=O)c1nn2cccnc2c1Cl	0%	3%	14%	3%	6%	-2%
CCN(c1nc(N)c(C(=O)N=C(N)N)nc1Cl)C(C)C	-10%[46.1 µM]	.	6%	.	.	-18%[46.1 µM]
N/C(=N\OC(=O)c1ccco1)c1cccc(Br)c1	18%	8.2µM*	?	6.7µM*	?	18%
